# Source: PubChem (National Center for Advancing Translational Sciences (NCATS))
# D1 antagonist = human D1 dopamine receptor antagonism. 360,000 compounds, 3.2% hits. HEK293 TREx D1 cells, calcium flux, dopamine EC80; active compounds read low. activity change, negative = inhibition, % at 10 µM. AID 504652; in the data active means activity change below about -30%; further: on the % scale 0 is the no-effect control and ±100 the full control effect
# Target sequence (P21728 whole entry, looked up): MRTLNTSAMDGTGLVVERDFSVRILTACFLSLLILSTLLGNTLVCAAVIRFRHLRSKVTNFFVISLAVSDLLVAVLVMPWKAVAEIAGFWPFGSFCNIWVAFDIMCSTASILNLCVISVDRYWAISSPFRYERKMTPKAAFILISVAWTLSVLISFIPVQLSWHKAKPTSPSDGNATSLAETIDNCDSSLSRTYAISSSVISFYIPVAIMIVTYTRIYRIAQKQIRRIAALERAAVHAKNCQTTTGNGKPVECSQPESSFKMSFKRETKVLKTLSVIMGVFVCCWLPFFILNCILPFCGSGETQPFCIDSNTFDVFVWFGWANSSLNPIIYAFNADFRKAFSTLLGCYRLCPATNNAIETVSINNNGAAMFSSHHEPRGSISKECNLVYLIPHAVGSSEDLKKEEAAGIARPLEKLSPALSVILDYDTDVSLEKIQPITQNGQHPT
#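 Tetracycline-induced HEK293 T-REx cells with force-coupled D1 receptor were loaded with a no-wash calcium dye. Compound was added after a 10 s baseline and read kinetically for 180 s; EC80 dopamine was then added and calcium flux followed another 180 s.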
# DRD3 agonist = D3 dopamine receptor (human) agonism | 410,000 compounds, 0.58% hits | max activation, % | D3R DiscoveRx beta-arrestin cells, luminescence, 90 min | AID 652048; in the data active means max activation above about 30%; further: 0% is about no effect
#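 Agonist-mode cell screen: cells plated at 1500/well and incubated overnight at 37 °C, then exposed to library compounds for 90 min at 37 °C. Detection reagent was added for 30–60 min at room temperature, and luminescence was read.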
# D1 PAM = human D1 dopamine receptor positive modulation. HEK293 TREx D1 cells, calcium flux, dopamine EC20 potentiation. 360,000 compounds, 0.036% hits. P21728. potentiation, % at 10 µM; in the data active means potentiation above about 30%; further: 0% is about no effect
# D1 agonist = human D1 receptor agonism. 360,000 compounds, 1% hits. HEK293 T-REx D1 cells, calcium flux, agonist mode. P21728. AID 504660. activation, % at 2 µM; in the data active means activation above about 30%; further: 0% is about no effect
#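 Tetracycline-induced HEK293 TREx D1 cells, force-coupled to calcium signalling, were dye-loaded with a no-wash calcium kit. Compound was pin-added after a 10 s baseline. Fluorescence was read kinetically at 1 cycle/s for 180 s, with calcium rises flagged as agonism.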
# DRD3 antagonist = blocks the human D3 dopamine receptor; P35462; D3R cells, DiscoveRx beta-arrestin luminescence, antagonist mode; active compounds read low; max response, negative = inhibition, %; 360,000 compounds, 2.5% hits; AID 652054; in the data active means max response below about -50%; inconclusive means no clear call, values can overlap the other calls; further: on the % scale 0 is the no-effect control and ±100 the full control effect
#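 Cells expressing the human receptor were seeded at 1500 cells/well, incubated overnight at 37 degrees C in 5% CO2, then exposed to library compounds with dopamine controls for 90 minutes at 37 degrees C before luminescent detection.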
# An asterisk follows results filed as active; ? = inconclusive; / = no result shown; + = active, no number. In the library only some 6% were active in any assay of this set; here they are far more common.
SMILES,D1 antagonist,DRD3 agonist,D1 PAM,D1 agonist,DRD3 antagonist
COc1cccc(N2CCN(C(=O)CCc3c(C)nc4c(c3C)c(=O)n(C)c(=O)n4C)CC2)c1,-16,2,-5,1,/
CC1CCN(C(=O)CSc2c3c(nc4ccc(Cl)cc24)CCCC3)CC1,9,69*,0,-1,/
CCOC(=O)N1CCN(Cc2cc(Cl)c3cccnc3c2O)CC1,3,-11,-2,11,-55*
Cc1ccc2nc(-c3cc(NC(=O)COc4ccc(C)c(C)c4)ccc3Cl)oc2c1,-3,0,-3,4,/
COCCNC(=O)C1(C)CCCN(Cc2cccc(OC(=O)c3ccccc3)c2)C1 (configuration not stated),/,0,/,/,0
Cc1ccc(-n2cc(C(=O)OCc3ccc(F)c(F)c3)c3ccccc3c2=O)cc1,6,7,-4,1,/
OCCC1CN(Cc2ccncc2)CCN1C1CCCC1 (configuration not stated),-36*,-11,0,3,-3
Cc1ccc2occ(CC(=O)N(Cc3ccccc3Cl)C3CCS(=O)(=O)C3)c2c1 (configuration not stated),6,1,-2,0,/
O=C(Nc1cccc(F)c1)c1oc2ccccc2c1NC(=O)C12CC3CC(CC(C3)C1)C2,-2,1,-1,1,/
Cc1cc(C)c(C)c(OCC(=O)Nc2ccc(S(=O)(=O)Nc3nc(C)cc(C)n3)cc2)c1,19,8,-1,0,/
COc1ccc(NC(=O)N2CCc3c(sc4c3CCCC4)C2c2ccccc2OC)cc1 (configuration not stated),-8,-17,-2,0,/
COc1ccc(OC)c(NC(=O)COC(=O)/C=C/c2ccc(Cl)cc2)c1,-33*,13,-8,-2,11
Cc1ccc(NC(=O)c2c(NC(=O)c3ccco3)sc3c2CCC(C(C)(C)C)C3)c(C)c1 (configuration not stated),0,-16,-1,0,/
CCc1nnc(SCC(=O)Nc2ccc(N3CCOCC3)cc2)o1,-4,0,1,0,2
CCCn1c(N)c(N(CCOC)C(=O)c2ccccc2)c(=O)[nH]c1=O,-36*,23,0,5,14
CC1CN(C(=O)CCC(=O)NCc2cccc(Cl)c2)c2ccccc2S1 (configuration not stated),-32*,-7,-8,4,/
Cc1ccc(-c2nc3ccc([N+](=O)[O-])cc3[nH]2)cc1,-12,-3,-10,7,-8
Cn1c(-c2sccc2OCc2ccccc2)n[nH]c1=S,-1,-3,-2,-1,-54*
CC(=O)c1ccc(Nc2nc3ccccc3nc2-n2nc(C)cc2C)cc1,8,9,1,3,/
CCOc1ccc(OCC)c(-c2c(=O)n(OCc3ccc(C(C)(C)C)cc3)c3ccccc3[n+]2[O-])c1,-11,52*,2,1,11
COc1cccc(-c2sc3ccc(OC)cc3c2C#CC(C)(C)O)c1,/,71*,0,0,-11
COCCNC(=O)C(=O)NCC(c1cccnc1)N1CCN(c2ccccc2OC)CC1 (configuration not stated),14,-8,2,16,/
O=S(=O)(Nc1cccc(-c2ccc(N3CCCC3)nn2)c1)c1ccccc1C(F)(F)F,-22,7,0,0,/
Cc1cc(C)nc(/N=C(\N)Nc2cccc(OCc3ccccc3)c2)n1,-55*,0,-15,66*,18
COc1ccc(C2C(C(=O)c3sc(C)nc3C)=C(O)C(=O)N2CCN2CCOCC2)cc1 (configuration not stated),-1,-19,7,-1,?
O=C1C(Nc2ccccc2)=C/C(=N/S(=O)(=O)c2cccs2)c2ccccc21,-3,-38,0,6,-85*
